MCF10A rereplic: induces DNA re-replication in MCF 10a normal breast cells. MCF 10A DNA re-replication, Hoechst nuclear intensity, 48 h. Potency, µM (highest dose often 46.1 µM), inactives show at the highest dose activity, positive = re-replication, usual class: activators. 350,000 tested, 2.9% active. AID 624296; further: % of control where 0% means no effect; nearly all actives have a fitted effect of over 50% in size
PINK1 expr mod: changes PINK1 expression; PINK1 immunofluorescence, high-content cytometry, 24 h; Potency, µM (series often up to 76.6 µM), inactives show top-dose activation (PINK1 increase), actives largely listed as activators; 410,000 tested, 0.2% active; AID 624263; active means well fitted activation curve with a large enough effect; inconclusive means small, poorly fitted or top-dose-only effect; cell line not stated here; further: % of control where 0% means no effect; nearly all actives have a fitted effect of over 65% in size
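Measures PINK1 amount and localization on or inside mitochondria by immunofluorescence. Stable cells get compounds at 5 concentrations for 24 hours before fixation and staining; CCCP controls included.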
KB-V1 MDR tox: KB-V1 MDR subline cytotoxicity. 400,000 tested, 3.4% active. Potency, µM (doses to about 46.1 µM), actives largely listed as cytotoxic. KB-V1 MDR cells viability, CellTiter-Glo, 72 h. AID 1347076; further: on the % scale 0 is the no-effect control and ±100 the full control effect; nearly all actives have a fitted effect of over 60% in size
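Drug-selected KB-V1 cells, grown in DMEM lacking phenol red with 10% FBS, receive compound titrations; after three days at 37 degrees C, surviving cell ATP is quantified by CellTiter-Glo luminescence and responses normalized and curve-fitted.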
SW480 rerep: induces DNA re-replication in SW480 colon adenocarcinoma cells | Potency, µM (highest dose often 46.1 µM), without a hit: at the highest dose re-replication activation, most hits filed as activators | SW480 DNA re-replication, Hoechst DNA content imaging, 48 h | 340,000 tested, 1.8% active; further: % of control where 0% means no effect; nearly all actives have a fitted effect of over 55% in size
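Quantitative HTS format with DMSO vehicle controls; 48 hr drug incubation at 37 C, then 40 min Hoechst staining and scanning imager measurement at 405 nm excitation.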
KB-3-1 cytotox: kills parental KB-3-1 adenocarcinoma cells | 400,000 tested, 1.4% active | Potency, µM (titrated, usually from 46.1 µM), hits mostly cytotoxic | AID 1347075 | KB-3-1 viability, CellTiter-Glo ATP luminescence, 72 h; further: on the % scale 0 is the no-effect control and ±100 the full control effect; nearly all actives have a fitted effect of over 60% in size
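Cytotoxicity in the drug-sensitive parental line KB-3-1 was scored as loss of CellTiter-Glo luminescence following 72 h incubation with compound. Values come from curve fitting of normalized concentration-response data.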
ALOX12 inh: inhibitors of human 12S-lipoxygenase ALOX12; P18054; purified 12hLO, xylenol orange hydroperoxide absorbance; Potency, µM (series often up to 108 µM), for inactives: at the top dose activity change, negative = inhibition, usual class: inhibitors; 580,000 tested, 1.1% active; AID 1671190; further: on the % scale 0 is the no-effect control and ±100 the full control effect
Target sequence (P18054 whole entry, looked up): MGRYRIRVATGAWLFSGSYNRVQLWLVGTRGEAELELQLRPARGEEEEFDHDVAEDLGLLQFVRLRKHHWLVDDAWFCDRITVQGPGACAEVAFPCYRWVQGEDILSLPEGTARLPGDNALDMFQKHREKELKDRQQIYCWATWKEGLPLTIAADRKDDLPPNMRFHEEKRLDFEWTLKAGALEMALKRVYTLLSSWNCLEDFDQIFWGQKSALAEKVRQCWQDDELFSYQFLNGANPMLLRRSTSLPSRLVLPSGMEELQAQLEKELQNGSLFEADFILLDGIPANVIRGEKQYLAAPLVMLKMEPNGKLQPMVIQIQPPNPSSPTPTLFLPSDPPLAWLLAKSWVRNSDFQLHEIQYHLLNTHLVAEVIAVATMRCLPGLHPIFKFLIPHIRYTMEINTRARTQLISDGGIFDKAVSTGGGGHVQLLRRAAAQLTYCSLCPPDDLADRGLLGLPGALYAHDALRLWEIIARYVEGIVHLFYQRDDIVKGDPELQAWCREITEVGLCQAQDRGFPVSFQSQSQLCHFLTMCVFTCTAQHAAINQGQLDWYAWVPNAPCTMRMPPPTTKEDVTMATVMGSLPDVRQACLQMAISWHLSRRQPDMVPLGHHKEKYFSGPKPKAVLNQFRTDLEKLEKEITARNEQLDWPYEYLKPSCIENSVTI
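Purified human 12hLO (150 nM final) in 25 mM Hepes, 0.01% Triton X-100, pH 7.0 was preincubated 15 min at room temperature with compound. Then 40 uM arachidonic acid was added, 30 min. Hydroperoxide was read by Fe-XO absorbance ratio 573/405 nm.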
* hit, by the source's call; i = inactive; ? = inconclusive; · = no result given; [ ] = remark or other dose. Most compounds without a hit are left out; they make up all but 5.8% or so of the library. Unless noted, the call rests on the fitted dose curve; in most records, active means well fitted curve in the direction sought with a large enough effect; inconclusive means small, poorly fitted or top-dose-only effect, or another doubt; inactive means no such curve, though single readings can be large; an effect the other way counts as inactive or inconclusive. Potency means the concentration at half of the fitted maximal effect.

SMILES | MCF10A rereplic | PINK1 expr mod | KB-V1 MDR tox | SW480 rerep | KB-3-1 cytotox | ALOX12 inh
C=CCn1c(-c2cccn(Cc3cccc(Cl)c3)c2=O)n[nH]c1=S | 6% | 0%[38.3 µM] | 23µM* | -4% | i | ?
Cc1ccc2nc(C)c3c(c2c1)OC(C(C)(Cl)Br)C3 (stereo unspecified) | 7% | 3% | ? | 4% | i | 0%
CCOC(=O)c1sc(NC(=S)NC(=O)C23CC4CC(CC(C4)C2)C3)cc1C | 7% | 9% | i | -3% | i | 35µM*
O=C(O)c1c(Cl)c(Cl)c(Cl)c(Cl)c1-c1c2cc(I)c(=O)c(I)c-2oc2c(I)c(O)c(I)cc12 | -6% | · | · | 0% | · | 0.86µM*
CC(C)Oc1ccc(CN2CCC2(C)C(=O)Nc2ccc3c(c2)OCO3)cc1 (stereo unspecified) | · | 1% | 18µM* | · | ? | 11%
O=C(/C=C/c1ccco1)NC(=S)Nc1nc(-c2ccc3ccccc3c2)cs1 | 1.2µM* | 4% | 5.2µM* | ? | 4.6µM* | ?
OCCN1CCN(CC(O)COc2ccc(C34CC5CC(CC(C5)C3)C4)cc2)CC1 (stereo unspecified) | 12µM* | 0% | i | ? | ? | ?
COc1ccc(NC(=O)c2cc(C3CCCCN3S(=O)(=O)c3ccc(C#N)cc3)on2)c(C)c1 (stereo unspecified) | · | 0% | i | · | i | -15%
CC(C)CCN1C(=O)c2ccc(-c3nc4ccccc4o3)cc2C1=O | · | · | · | · | · | -45%
Cc1nc(SCC(=O)NCC2CCCO2)c2c3c(sc2n1)CCCC3 (stereo unspecified) | 2% | 1% | ? | 1% | i | 33%
CN(C)c1ccc(-c2ccnc3c2CC(C)(C(=O)NCc2ccccc2)O3)cc1 (stereo unspecified) | · | 3% | ? | · | ? | -3%
Cc1ccc(N(CC(=O)Nc2cc(Cl)ccc2Oc2ccccc2)S(C)(=O)=O)cc1C | 2% | 6% | 21µM* | 0% | ? | 30%
Cc1cc(Nc2ccc(F)cc2)n2c(nc3ccccc32)c1C#N | · | 4% | i | · | i | -14%
Cc1cc(=O)n2[nH]c(CN(C(=O)c3ccccc3C)c3ccc(Cl)cc3)nc2n1 | · | · | · | · | · | -27%
O=C(Nc1ccc(CN2CCOCC2)cc1)c1ccc(Br)cc1 | ? | 1% | i | -16% | i | 25%
COC(=O)CC1CCCCN1CC(=O)NC(=O)NCc1ccco1 (stereo unspecified) | · | · | · | · | · | 1%
O=C(Nc1ccc(Cl)cc1)C1CCN(c2ncnc3nc[nH]c23)CC1 | · | · | · | · | · | -9%
CC1CCCN(S(=O)(=O)c2ccc(S(=O)(=O)NC(C)c3cccs3)cc2)C1 (stereo unspecified) | 1% | -1%[38.3 µM] | 16µM* | -4% | i | ?
CCn1c(C)cc(C(=O)CSc2nnnn2C2CCCC2)c1C | ? | 5% | 9.2µM* | 1% | i | -17%
CCOC(=O)c1[nH]c2ccc(F)cc2c1NC(=O)CN1CCN(C/C=C/c2ccccc2)CC1 | 15µM* | 1% | ? | ? | i | -2%
CC(C)NC(=S)NN=C1CCC(c2ccccc2)CC1 (stereo unspecified) | -12% | 0% | i | 21µM* | i | ?
CCc1nc(C)c(C(=O)N2CCC(c3[nH]ncc3-c3ccccc3C)CC2)o1 | · | · | · | · | · | 81%
Cc1cccc(NC(=S)NC(=O)c2cccs2)n1 | 1% | 1%[38.3 µM] | ? | 2.9µM* | i | 16%
COc1ccc2ccc(O)c(CN(C)CC(=O)Nc3ccccc3C(F)(F)F)c2c1 | ? | 5% | i | -22% | i | 7.1µM*
Cc1cc(C)c(S(=O)(=O)N2CCCCC2CCNC(=O)C(=O)NCc2cccnc2)c(C)c1 (stereo unspecified) | 5% | 4% | 8.2µM* | -6% | i | 5%
SMILES | MCF10A rereplic | PINK1 expr mod | KB-V1 MDR tox | SW480 rerep | KB-3-1 cytotox | ALOX12 inh
CC(=O)NC(Cc1cccc(F)c1)C(=O)NC1CCN(c2ncccc2[N+](=O)[O-])CC1 (stereo unspecified) | 2% | 1% | i | -9% | i | -1%
Cc1coc(NC(=O)CSc2nc(-c3ccc(Cl)cc3)cc(C(F)(F)F)c2C#N)n1 | 16% | 4%[38.3 µM] | i | 8% | i | 0%
Cc1ccccc1C(=O)Nc1nc(-c2ccc(Br)cc2)ns1 | · | 25µM* | · | · | · | -22%
CC(C)(C)NC(=O)C(c1ccc(-c2ccccc2)cc1)n1c(=O)c(-c2ccco2)nc2ccccc21 (stereo unspecified) | · | · | i | · | i | 40µM*
CCCCOP(=O)(OCCCC)C1(NS(=O)(=O)c2ccccc2)C=CC(=O)c2ccccc21 (stereo unspecified) | ? | 9% | ? | ? | ? | 16µM*
CONC(=O)CSCC(=O)Nc1cccc(C)c1 | · | · | · | · | · | -35%
CCOC(=O)c1cc(C#N)c(Oc2cccc(C(F)(F)F)c2)nc1-c1ccccc1 | ? | 1% | i | 6% | i | ?
Cc1[nH]n(-c2ccccc2)c(=O)c1C(c1ccc(O)c([N+](=O)[O-])c1)c1c(C)[nH]n(-c2ccccc2)c1=O | 20% | 0% | i | -4% | i | 0%
O=C(NCc1ccncc1)c1cc(S(=O)(=O)C2CCS(=O)(=O)C2)ccc1F (stereo unspecified) | · | · | · | · | · | -1%
O=C(NC(c1ccccc1)c1ccccc1)C1CCCC1 | -4% | 0% | 16µM* | ? | i | -28%
O=C(Nc1cc(Oc2ccc(Cl)cc2)cc([N+](=O)[O-])c1)c1ccco1 | 16µM* | ? | i | 0% | i | -24%
Cc1cc2ccccn2c1C(C[N+](=O)[O-])c1ccc(N(C)C)cc1 (stereo unspecified) | 0% | 1% | i | 25% | i | -16%
COc1ccc(OC)c(NS(=O)(=O)c2ccc(Br)s2)c1 | · | 9% | ? | · | ? | 0%
Cc1ccc(C2(CCNS(=O)(=O)c3ccc(C)cc3)CCOC(C(C)C)C2)cc1 (stereo unspecified) | ? | ? | 3.7µM* | 22% | ? | 29%
O=C(Nc1ccc(Cl)cc1)c1csc(-c2ccccc2)n1 | 23µM* | 0%[38.3 µM] | ? | 19% | i | -8%
CC1CCc2c(sc3nc(C(C)(C)C)nc(N4CCN(C(=O)CCl)CC4)c23)C1 (stereo unspecified) | 15µM* | -1% | ? | 5.2µM* | ? | ?
COc1ccccc1C1SCCN1S(=O)(=O)c1cccc(C(F)(F)F)c1 (stereo unspecified) | 12% | · | 16µM* | 3% | i | -15%

High-throughput results from PubChem.
